Experimental data reported in PubChem BioAssay (NCATS).
Records with an inconclusive call do not appear. Active and inactive are the calls of the source. Calls follow the shape of the dose curve; as a rule, active = well fitted curve in the direction sought with a large enough effect; inconclusive = small, poorly fitted or top-dose-only effect, or another doubt; inactive = no such curve, though single readings can be large; an effect the other way counts as inactive or inconclusive.

Tests used:
[1] = Quantitative High-Throughput drug screen in 47 multiple myeloma cell lines against the NCATS MIPE library collection: XG1_PLB cell viability assay (AID 1919866); also: nearly all actives have a fitted effect of over 35% in size
Summary of the method: (§1)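 Inhibition of viability over 48 h was scored by ATP content (CellTiter-Glo) in 500-cell wells. Zero and full viability were defined by media-only and DMSO-only wells.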

[2] = Quantitative High-Throughput drug screen in 47 multiple myeloma cell lines against the NCATS MIPE library collection: VP6_DJ cell viability assay (AID 1919867); also: nearly all actives have a fitted effect of over 40% in size
Summary of the method: as §1

[3] = Quantitative High-Throughput drug screen in 47 multiple myeloma cell lines against the NCATS MIPE library collection: UTMC2_PLB cell viability assay (AID 1919868); also: nearly all actives have a fitted effect of over 55% in size
Summary of the method: as §1

[4] = Quantitative High-Throughput drug screen in 47 multiple myeloma cell lines against the NCATS MIPE library collection: PE2_PLB cell viability assay (AID 1919869); also: nearly all actives have a fitted effect of over 35% in size
Summary of the method: as §1

[5] = Quantitative High-Throughput drug screen in 47 multiple myeloma cell lines against the NCATS MIPE library collection: PCM6_Riken cell viability assay (AID 1919870); also: nearly all actives have a fitted effect of over 30% in size
Summary of the method: as §1

[6] = Quantitative High-Throughput drug screen in 47 multiple myeloma cell lines against the NCATS MIPE library collection: RPMI8226_ATCC cell viability assay (AID 1919871); also: nearly all actives have a fitted effect of over 30% in size
Summary of the method: as §1

[7] = Quantitative High-Throughput drug screen in 47 multiple myeloma cell lines against the NCATS MIPE library collection: OPM2_DSMZ cell viability assay (AID 1919872); also: nearly all actives have a fitted effect of over 30% in size
Summary of the method: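 Inhibition of cell viability is measured here. Each line was plated at 500 cells per well, treated with MIPE 4.0 drugs, kept 48 hours at 37C, then assayed for ATP content by CellTiter-Glo luminescence.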

[8] = Quantitative High-Throughput drug screen in 47 multiple myeloma cell lines against the NCATS MIPE library collection: KMS28BM_JCRB cell viability assay (AID 1919874); also: nearly all actives have a fitted effect of over 35% in size
Summary of the method: as §1

[9] = Quantitative High-Throughput drug screen in 47 multiple myeloma cell lines against the NCATS MIPE library collection: KMS11_JCRBsus cell viability assay (AID 1919873); also: nearly all actives have a fitted effect of over 50% in size
Summary of the method: as §1

[10] = molecular target: Cytochrome P450 3A4 (Homo sapiens) (UniProt P08684); test: qHTS for inhibitors of CYP3A4 against the NCATS DSHEA and TCM libraries (AID 1919971); conditions: recombinant CYP3A4 enzyme activity, luminescence qHTS
Sequence of Cytochrome P450 3A4 (Homo sapiens) (P08684 whole entry, looked up): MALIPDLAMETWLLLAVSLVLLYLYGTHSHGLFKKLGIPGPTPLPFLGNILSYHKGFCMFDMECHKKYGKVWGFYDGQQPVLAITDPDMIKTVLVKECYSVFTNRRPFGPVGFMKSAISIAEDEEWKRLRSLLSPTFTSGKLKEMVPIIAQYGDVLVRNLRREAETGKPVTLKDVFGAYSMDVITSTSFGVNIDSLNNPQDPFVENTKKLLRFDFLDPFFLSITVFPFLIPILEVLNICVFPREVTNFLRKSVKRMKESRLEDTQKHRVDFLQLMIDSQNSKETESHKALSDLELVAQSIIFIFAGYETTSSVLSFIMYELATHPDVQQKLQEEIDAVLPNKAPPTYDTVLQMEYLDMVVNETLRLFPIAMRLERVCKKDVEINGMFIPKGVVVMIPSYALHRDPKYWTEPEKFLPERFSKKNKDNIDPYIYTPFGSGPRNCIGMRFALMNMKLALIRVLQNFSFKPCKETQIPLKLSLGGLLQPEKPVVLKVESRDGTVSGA
Summary of the method: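 Luminescent P450-Glo format: compounds preincubated 15 min with enzyme and luciferin substrate, reaction run 30-45 min after NADPH regeneration solution. Intraplate controls: ketoconazole for CYP3A4 and CYP2C19, sulfaphenazole for CYP2C9.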

Measured: Potency
Potency is read from the fitted curve at half-maximal effect.

COC1=C(OC)C(=O)C(CCCCCCCCCCO)=C(C)C1=O
active: [1] 16.6 µM | [2] 14.8 µM | [3] 26.4 µM | [4] 26.4 µM | [5] 16.6 µM
inactive: [6] | [7]

O=C(CCc1ccc(O)cc1)c1c(O)cc(O)cc1O
inactive: [8]
active: [1] 0.132 µM | [2] 0.418 µM | [3] 0.332 µM | [4] 5.26 µM | [5] 0.235 µM | [6] 4.69 µM | [7] 3.32 µM

CCOC(=O)C1=C[C@@H](OC(CC)CC)[C@H](NC(C)=O)[C@@H](N)C1
not listed: [3] | [10]
inactive: all other assays above

COc1cc(Nc2c(C#N)cnc3cc(OCCCN4CCN(C)CC4)c(OC)cc23)c(Cl)cc1Cl
active: [1] 2.96 µM | [2] 1.05 µM | [3] 0.526 µM | [4] 3.72 µM | [5] 1.87 µM | [9] 18.7 µM | [8] 18.7 µM

COc1cc2c(N3CCN(C(=O)Nc4ccc(OC(C)C)cc4)CC3)ncnc2cc1OCCCN1CCCCC1
active: [1] 13.2 µM | [2] 8.33 µM | [3] 4.18 µM | [4] 16.6 µM | [5] 6.62 µM

CC(C)(S)[C@@H](N)C(=O)O
not listed: [3] | [8] | [10]
inactive: all other assays above

O=C(O)c1cccnc1Nc1cccc(C(F)(F)F)c1
active: [2] 3.32 µM
not listed: [4] | [10]
inactive: all other assays above

CN(C)c1ccc2nc3ccc(=[N+](C)C)cc-3sc2c1
active: [1] 1.32 µM | [2] 1.32 µM | [3] 1.48 µM | [4] 3.72 µM | [5] 1.05 µM | [6] 6.62 µM | [9] 2.64 µM | [8] 2.96 µM

C[C@H](Cn1cnc2c(N)ncnc21)OCP(=O)(O)O
inactive: [1] | [2] | [3] | [4] | [7] | [8]

c1ccc2[nH]c(-c3cscn3)nc2c1
not listed: [3] | [10]
inactive: all other assays above

O=C(O)CCNC(=O)c1ccc(N=Nc2ccc(O)c(C(=O)O)c2)cc1
not listed: [3] | [10]
inactive: all other assays above

O=C(NOCC1CC1)c1ccc(F)c(F)c1Nc1ccc(I)cc1Cl
active: [1] 11.8 µM | [2] 4.69 µM | [3] 13.2 µM | [4] 6.62 µM | [5] 14.8 µM | [9] 20.9 µM | [8] 26.4 µM

CC(C)C[C@H](NC(=O)[C@H](Cc1ccccc1)NC(=O)c1cnccn1)B(O)O
active: [1] 0.0105 µM | [2] 0.0074 µM | [3] 0.148 µM | [5] 0.0105 µM | [6] 0.0187 µM | [7] 0.0264 µM | [9] 0.0083 µM | [8] 0.0132 µM

CCN(CC)C(=S)SSC(=S)N(CC)CC
active: [1] 0.001 µM | [2] 0.001 µM | [3] 0.0118 µM | [5] 0.001 µM | [6] 0.0187 µM | [7] 0.0418 µM | [9] 0.003 µM | [8] 0.0019 µM

CC(=O)N1CCN(c2ccc(OC[C@H]3CO[C@](Cn4ccnc4)(c4ccc(Cl)cc4Cl)O3)cc2)CC1
active: [1] 13.2 µM | [2] 11.8 µM | [4] 14.8 µM | [7] 18.7 µM
inactive: [3]

Cc1cc(Cl)ccc1OCCCC(=O)NO
active: [1] 1.05 µM | [2] 3.72 µM | [3] 9.35 µM | [4] 7.43 µM | [5] 2.35 µM
inactive: [6] | [7]

Clc1ccc(C(Cn2ccnc2)OCc2ccc(Sc3ccccc3)cc2)c(Cl)c1 (configuration not stated)
active: [1] 23.5 µM | [2] 20.9 µM | [3] 33.2 µM | [4] 20.9 µM | [5] 18.7 µM | [6] 23.5 µM | [8] 20.9 µM

CN(C)CCc1c[nH]c2ccc(Cn3cncn3)cc12
active: [2] 2.09 µM
not listed: [10]
inactive: all other assays above

COc1ccccc1N1CCN(CCN(C(=O)C2CCCCC2)c2ccccn2)CC1
active: [1] 7.43 µM | [2] 5.9 µM
inactive: [3] | [6] | [7] | [8]

Cc1cccc(C)c1OCC(=O)N[C@@H](Cc1ccccc1)[C@@H](O)C[C@H](Cc1ccccc1)NC(=O)[C@H](C(C)C)N1CCCNC1=O
active: [1] 20.9 µM

NC(=NCc1ccccc1)NC(=O)c1nc(Cl)c(N)nc1N
inactive: [3] | [6] | [7] | [8]
active: [1] 2.64 µM | [2] 7.43 µM | [4] 9.35 µM | [5] 4.69 µM

CCCc1cc(=O)[nH]c(=S)[nH]1
inactive: [1] | [2] | [4] | [5] | [6] | [7]

CN(c1nccc(=O)[nH]1)C1CCN(c2nc3ccccc3n2Cc2ccc(F)cc2)CC1
active: [1] 18.7 µM | [2] 23.5 µM | [3] 16.6 µM
inactive: [6] | [7] | [9]

Oc1ccc(OCc2ccccc2)cc1
not listed: [6] | [10]
inactive: all other assays above

COC(=O)C1=C(C)NC(C)=C(C(=O)OCCCN2CCC(c3ccccc3)(c3ccccc3)CC2)C1c1cccc([N+](=O)[O-])c1 (configuration not stated)
not listed: [6] | [10]
inactive: all other assays above

Cc1cc(O)c2c(c1)C(=O)c1cc(O)cc(O)c1C2=O
active: [6] 23.5 µM | [10] 10 µM
not listed: [4] | [5]
inactive: all other assays above

Cc1ncc([N+](=O)[O-])n1CC(C)O (configuration not stated)
active: [1] 10.5 µM | [2] 18.7 µM | [3] 18.7 µM
inactive: [7] | [9] | [8]

Cc1cc(=O)c2c(O)c3c(O)cc(=O)c4c3c3c(cc(O)c1c23)C(C)(C)C=4O
active: [1] 1.05 µM | [2] 0.469 µM | [3] 0.296 µM | [4] 0.296 µM | [5] 1.87 µM | [6] 1.48 µM | [7] 13.2 µM

O=C(c1ccccc1)c1ccc2n1CCC2C(=O)O (configuration not stated)
active: [1] 9.35 µM | [2] 9.35 µM | [3] 14.8 µM | [4] 9.35 µM | [5] 10.5 µM | [8] 23.5 µM
inactive: [6] | [7]

Nc1nc(N)c(N=O)c(OCC2CCCCC2)n1
active: [1] 4.69 µM | [2] 2.96 µM | [3] 5.26 µM | [4] 9.35 µM | [5] 5.26 µM | [8] 16.6 µM

N[C@@H](Cc1cc(I)c(Oc2cc(I)c(O)c(I)c2)c(I)c1)C(=O)O
not listed: [3] | [10]
inactive: all other assays above

CC(=O)NC[C@H]1CN(c2ccc(N3CCOCC3)c(F)c2)C(=O)O1
not listed: [6] | [9] | [10]
inactive: all other assays above

O=c1ccc2ccc(O)c(O)c2o1
inactive: [6] | [7] | [9] | [8]
active: [1] 4.18 µM | [2] 11.8 µM | [4] 13.2 µM | [5] 13.2 µM

O=c1oc2cc(O)ccc2s1
inactive: [1] | [2] | [3] | [4] | [7] | [8]

Cc1nc2n(c(=O)c1CCN1CCC(c3noc4cc(F)ccc34)CC1)CCCC2
active: [2] 7.43 µM
not listed: [3] | [10]
inactive: all other assays above

O=Nc1c(-c2c(O)[nH]c3cc(Br)ccc23)[nH]c2ccccc12
active: [1] 5.9 µM | [2] 5.26 µM | [3] 8.33 µM | [4] 5.26 µM | [5] 3.32 µM | [6] 18.7 µM | [7] 20.9 µM

S=c1nc[nH]c2nc[nH]c12
active: [1] 1.66 µM | [2] 5.26 µM | [3] 14.8 µM | [4] 4.18 µM | [5] 5.9 µM | [8] 1.18 µM

CCN(CC)CCOc1ccc(Nc2ncc3cc(-c4c(Cl)cccc4Cl)c(=O)n(C)c3n2)cc1
active: [1] 0.59 µM | [2] 0.0083 µM | [3] 0.132 µM | [4] 0.0418 µM | [5] 0.935 µM | [6] 2.35 µM | [7] 1.18 µM | [8] 0.526 µM

Nc1ncn([C@H]2C[C@H](O)[C@@H](CO)O2)c(=O)n1
active: [1] 0.264 µM
inactive: [2] | [6] | [7] | [8]

Cc1nc(Nc2ncc(C(=O)Nc3c(C)cccc3Cl)s2)cc(N2CCN(CCO)CC2)n1
active: [1] 16.6 µM | [2] 0.0662 µM | [4] 3.32 µM | [5] 5.26 µM | [9] 14.8 µM

Cc1ccc(C)c(OCCCC(C)(C)C(=O)O)c1
active: [1] 16.6 µM | [2] 7.43 µM | [5] 8.33 µM
inactive: [6] | [7] | [8]

Cn1c(NCCN(CCO)CCCc2ccc([N+](=O)[O-])cc2)cc(=O)n(C)c1=O
inactive: [6] | [7]
active: [1] 26.4 µM | [2] 18.7 µM

Cc1cc(C2CCCCC2)n(O)c(=O)c1
active: [1] 8.33 µM | [2] 8.33 µM | [4] 8.33 µM | [5] 8.33 µM | [9] 5.26 µM

CCC(C)(Oc1ccc(C2(c3ccc(OC(C)(CC)C(=O)O)cc3)CCCCC2)cc1)C(=O)O (configuration not stated)
inactive: [1] | [2] | [4] | [6] | [7]

CC1(C)CCC(C)(C)c2cc(NC(=O)c3ccc(C(=O)O)cc3)ccc21
inactive: [7] | [8]
active: [1] 3.72 µM | [2] 18.7 µM | [4] 20.9 µM
